Assay outcomes as filed in PubChem BioAssay.
VP16 counter: VP16 counterscreen qHTS for inhibitors of ROR gamma transcriptional activity | Drosophila S2 Gal4-VP16 UAS-luciferase, luminescence, 20 h | Potency, µM (series often up to 53.6 µM), actives largely listed as inhibitors | actives 3.5% (n = 310,000);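 also: Gal4-VP16 expression switched on by copper sulfate through the metallothionein promoter; nearly all actives have a fitted effect of over 50% in size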
TDP1 cell noCPT: qHTS for Inhibitors of human tyrosyl-DNA phosphodiesterase 1 (TDP1): qHTS in cells in absence of CPT; actives 15% (n = 420,000); AID 686978, 2013; Potency, µM (titrated, usually from 46.2 µM), hits mostly inhibitors; DT40 Tdp1-/- hTDP1 cells, no CPT, ATP luminescence, 48 h; also: nearly all actives have a fitted effect of over 55% in size
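Growth kinetics read by CellTiter-Glo luminescence after ≥48 hr at 37 °C. Cells: DT40 Tdp1-/- stably carrying human TDP1, 400 per well, compound exposure in the absence of CPT (DMSO vehicle).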
RORgamma inh: qHTS for inhibitors of ROR gamma transcriptional activity. Drosophila S2 Gal4-RORgamma UAS-luciferase reporter, 20 h. actives 5.4% (n = 310,000). Nuclear receptor ROR-gamma (Mus musculus), P51450. Potency, µM (series often up to 53.6 µM), usual class: inhibitors; also: nearly all actives have a fitted effect of over 60% in size
Target sequence (P51450 whole entry, looked up, the tested form may be a part): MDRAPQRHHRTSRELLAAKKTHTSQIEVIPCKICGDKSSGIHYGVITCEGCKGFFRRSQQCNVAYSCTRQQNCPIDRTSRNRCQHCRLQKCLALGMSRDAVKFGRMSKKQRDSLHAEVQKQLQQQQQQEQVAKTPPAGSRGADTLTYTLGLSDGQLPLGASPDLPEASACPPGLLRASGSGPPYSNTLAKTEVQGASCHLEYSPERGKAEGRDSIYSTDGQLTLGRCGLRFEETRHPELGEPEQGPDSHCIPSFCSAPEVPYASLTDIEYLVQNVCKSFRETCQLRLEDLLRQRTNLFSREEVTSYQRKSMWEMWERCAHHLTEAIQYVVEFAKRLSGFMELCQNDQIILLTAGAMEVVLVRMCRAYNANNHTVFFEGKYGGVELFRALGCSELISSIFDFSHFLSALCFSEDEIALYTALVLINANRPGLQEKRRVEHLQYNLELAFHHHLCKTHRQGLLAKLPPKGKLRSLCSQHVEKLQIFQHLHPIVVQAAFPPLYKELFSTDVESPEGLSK
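A Gal4/UAS one-hybrid system in insect cells: metallothionein-promoter Gal4–ROR gamma fusion plus Photinus luciferase reporter. Copper sulfate 700 uM final, 20 hr ambient incubation, luminescent detection after 10 min with reagent.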
IL-1B inflam inh: qHTS for Inhibitors of Inflammasome Signaling: IL-1-beta AlphaLISA Primary Screen | activity change, % at 57.5 µM | THP-1 LPS/ATP IL-1B secretion, AlphaLISA, 16 h; hits give low values | actives 4.7% (n = 360,000) | AID 743279, 2014; in the data active = activity change below about -50%; inconclusive = mostly about -30% to -49%
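THP-1 cells pretreated 1 hr with compounds (up to 57.5 uM final), then stimulated with LPS (250 ng/mL final) plus ATP (1.25 mM final); secreted IL-1B measured by AlphaLISA after 16 hr, decreased signal indicating inhibition.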
ELG1 DNA repair: qHTS screen for small molecules that inhibit ELG1-dependent DNA repair in human embryonic kidney (HEK293T) cells expressing luciferase-tagged ELG1; actives 2.3% (n = 330,000); Potency, µM (doses to about 46.1 µM), actives largely listed as inhibitors; HEK293T ELG1-luciferase reporter, luminescence, 16 h; DNA damage induced by 5-fluorouridine; AID 504467, 2011; also: nearly all actives have a fitted effect of over 55% in size
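Quantitative HTS, concentration-response format. 2,000 cells/well co-treated with 5-fluorouridine and compound, 16 hr in 5% CO2 at 37 °C; ONE-Glo luminescence read after 30 min.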
DT40 TDP1 CPT: qHTS for Inhibitors of human tyrosyl-DNA phosphodiesterase 1 (TDP1): qHTS in cells in presence of CPT. chicken DT40 Tdp1-/-;hTDP1 cells + 20 nM CPT, ATP luminescence, 48 h. Potency, µM (series often up to 46.2 µM), most hits filed as inhibitors. actives 12% (n = 420,000). AID 686979, 2013; also: nearly all actives have a fitted effect of over 55% in size
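Cell growth measured by CellTiter-Glo luminescence after a minimum 48 h, 37 C compound exposure with 20 nM CPT in Tdp1-knockout DT40 cells stably expressing hTDP1, seeded 400/well; qHTS titration format.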
Of the large screens only hits and unclear results are named; the others gave an inactive call. Sampled rows, rich in hits. Any-hit rate of the full collection: about 21%. Unless noted, calls follow the shape of the dose curve; as a rule, active = well fitted curve in the direction sought with a large enough effect; inconclusive = small, poorly fitted or top-dose-only effect, or another doubt; inactive = no such curve, though single readings can be large; an effect the other way counts as inactive or inconclusive.

CN(Cc1ccccc1)C(=O)c1ccc(NC(=O)Cc2ccc(NC(=O)C3CCCN(C(=O)C4CCCCC4)C3)cc2)cc1 (configuration not stated)	TDP1 cell noCPT inconclusive, DT40 TDP1 CPT inconclusive (no result: VP16 counter, RORgamma inh, ELG1 DNA repair)
COc1ccc(CCNC(=O)Cc2ccc(OCc3ccccc3)c(OC)c2[N+](=O)[O-])cc1OCc1ccccc1	VP16 counter 3.2µM, TDP1 cell noCPT 8.2µM, RORgamma inh inconclusive, ELG1 DNA repair inconclusive, DT40 TDP1 CPT 23µM
COc1cccc(NC(=O)CN(C)C(C)C(=O)Nc2cc([N+](=O)[O-])ccc2Cl)c1 (configuration not stated)	none
CC1=C(C(=O)N2CCOCC2)CC(CC(=O)NC2CCCC2)C(=O)N1CCCN1CCCC1=O (configuration not stated)	none (no result: VP16 counter, RORgamma inh, ELG1 DNA repair)
Cc1ccc(N2C(=O)C3C4C=CC(CNC(=S)N5CCN(c6ccccn6)CC5)(O4)C3C2=O)cc1 (configuration not stated)	TDP1 cell noCPT 18µM, RORgamma inh inconclusive, DT40 TDP1 CPT 23µM
Brc1ccccc1OCCCCn1cnc2ccccc21	VP16 counter inconclusive, TDP1 cell noCPT 10µM, IL-1B inflam inh -84, ELG1 DNA repair inconclusive, DT40 TDP1 CPT 4.1µM
CCc1sc(Nc2cccc(Cl)c2)nc1-c1cc2cccc(OC)c2oc1=O	TDP1 cell noCPT 16.4µM, DT40 TDP1 CPT inconclusive (no result: VP16 counter, RORgamma inh, IL-1B inflam inh, ELG1 DNA repair)
O=C(O)C1=C[C@H](c2csc3ccccc23)C[C@H](OCc2ccc(CO)cc2)O1	none
O=C(NC(=S)Nc1cccc(NC(=S)NC(=O)c2ccccc2)c1)c1ccccc1	TDP1 cell noCPT 10µM, DT40 TDP1 CPT 9.2µM (no result: VP16 counter, RORgamma inh, ELG1 DNA repair)
